Test results reported in publication PMC5540273 (PLoS ONE, 2017).

Columns and labels:
Settings in all cases: concentration: 1 μM, replicates: in singlicate; n = 1
[1] = test system: T1, RSK4(Kin.Dom.1-N-terminal)
T1 construct: gene RPS6KA6

[2] = test system: T2, RSK4(Kin.Dom.2-C-terminal)
T2 construct: gene RPS6KA6

S6K1 = test system: S6K1
SBK1 = test system: SBK1
SGK2 = test system: SGK2
SGK3 = test system: SGK3
SGK = test system: SGK
SIK2 = test system: SIK2
SIK = test system: SIK
SLK = test system: SLK
SNARK = test system: T3, SNARK
T3 construct: gene NUAK2

SNRK = test system: SNRK
SRC = test system: SRC
SRMS = test system: SRMS
SRPK1 = test system: SRPK1
SRPK2 = test system: SRPK2
SRPK3 = test system: SRPK3
STK16 = test system: STK16
STK33 = test system: STK33
STK35 = test system: STK35
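Further: KINOMEscan kinase panel screen.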

Compound | %Inh [1] | %Inh [2] | %Inh (S6K1) | %Inh (SBK1) | %Inh (SGK2) | %Inh (SGK3) | %Inh (SGK) | %Inh (SIK2) | %Inh (SIK) | %Inh (SLK) | %Inh (SNARK) | %Inh (SNRK) | %Inh (SRC) | %Inh (SRMS) | %Inh (SRPK1) | %Inh (SRPK2) | %Inh (SRPK3) | %Inh (STK16) | %Inh (STK33) | %Inh (STK35)
Cc1ccc(C)c(NC(=O)NC2CCN(c3ccnc(Nc4ccc(F)cc4)n3)C2)c1 (stereo not drawn) [GSK1379720] | 0% | 6% | 8% | 1% | 2% | 0% | 0% | 0% | 0% | 0% | 0% | 0% | 0% | 0% | 24% | 49% | 0% | 0% | 0% | 0%
COc1cccc(C(=O)Nc2cccc(Oc3ccc4nc(NC(=O)C5CC5)cn4n3)c2)c1 | 0% | 0% | 0% | 0% | 0% | 23% | 0% | 27% | 63% | 49% | 5% | 8% | 94.1% | 20% | 40% | 29% | 0% | 0% | 10% | 0%
Nc1ncnc2c1nc(-c1ccccc1)n2-c1ccccc1 [SKF-97293] | 36% | 0% | 29% | 53% | 0% | 16% | 23% | 0% | 8% | 0% | 24% | 18% | 10% | 24% | 0% | 5% | 9% | 0% | 16% | 0%
CN1CCN(Cc2cccc(-c3ccc4c(Nc5ccc(Oc6ccccc6)cc5)ccnc4c3)c2)CC1 [GW578342] | 0% | 0% | 0% | 11% | 0% | 1% | 7% | 1% | 0% | 0% | 0% | 0% | 34% | 97.1% | 69% | 20% | 0% | 2% | 13% | 70%
CSc1cccc2c(-c3ccncn3)c(-c3ccc(F)cc3)nn12 [GW514786] | 0% | 90% | 0% | 2% | 15% | 0% | 1% | 2% | 2% | 22% | 0% | 0% | 1% | 0% | 0% | 0% | 100% | 3% | 0% | 0%
CCc1ccc(-c2ccc3c(c2)-c2c(cnn2C)S(=O)(=O)N3C)cc1 | 0% | 0% | 4% | 0% | 0% | 0% | 0% | 4% | 6% | 0% | 8% | 0% | 0% | 0% | 0% | 0% | 18% | 0% | 0% | 2%
O=C(Nc1cccc(Oc2ccc3nc(NC(=O)C4CC4)cn3n2)c1)c1ccccc1C(F)(F)F | 0% | 0% | 0% | 0% | 7% | 0% | 0% | 28% | 1% | 32% | 0% | 0% | 5% | 0% | 59% | 14% | 48% | 17% | 0% | 3%
Fc1ccc(-c2ncn(C3CCNCC3)c2-c2ccnc(Oc3ccc(-c4ccccc4)cc3)n2)cc1 [SB-245391] | 18% | 9% | 11% | 52% | 18% | 12% | 12% | 4% | 12% | 0% | 16% | 23% | 11% | 3% | 5% | 0% | 5% | 14% | 21% | 0%
COC(=O)Nc1nc2ccc(Oc3ccc(NC(=O)Nc4cc(C(F)(F)F)ccc4F)cc3)cc2n1C.Cl [GW692089] | 0% | 0% | 1% | 4% | 0% | 20% | 8% | 0% | 1% | 49% | 17% | 0% | 0% | 0% | 26% | 57% | 5% | 0% | 30% | 0%
